Source: PubChem BioAssay (Tox21)
“And” between values parts separate entries of the source, which are not always exact repeats. Equal entries are not always repeated. Records with an inconclusive call do not appear. Entries that show only a call come without a potency. A structure can be active in one record and inactive in another. The source made the active and inactive calls. Unless noted, calls follow the shape of the dose curve; as a rule, active = well fitted curve in the direction sought with a large enough effect in the repeat runs; inconclusive = weak or mixed curves; inactive = no such curve, though single readings can be large; an effect the other way counts as inactive or inconclusive.

Columns and labels:
[1] = qHTS assay to identify small molecule antagonists of the vitamin D receptor (VDR) signaling pathway - cell viability counter screen (AID 743225); also: nearly all actives have a fitted effect of over 50% in size; also: potency is read from the fitted curve at half-maximal effect
In short: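 Compounds were pinned onto VDR-bla HEK 293T cells together with 1-alpha,25-dihydroxyvitamin D3 at 3 nM final. After 16 h at 37C and 5% CO2 plus the reporter readout, cell viability was measured by CellTiter-Glo luminescence (30 min, room temperature).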

[2] = qHTS assay to identify small molecule agonists of the NFkB signaling pathway - cell viability counter screen (AID 1159515; calls by dose curve; also: nearly all actives have a fitted effect of over 55% in size; also: potency is read from the fitted curve at half-maximal effect)
In short: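 Tox21 library compounds were tested for cytotoxicity against NFkB-bla ME-180 cells during a 5 hr exposure at 37 C. CellTiter-Glo luminescence served as the viability read-out.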

[3] = qHTS assay to identify small molecule agonists of the endoplasmic reticulum stress response signaling pathway - cell viability counter screen (AID 1159517; calls by dose curve; also: nearly all actives have a fitted effect of over 50% in size; also: potency is read from the fitted curve at half-maximal effect)
In short: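 After overnight attachment, ESRE-bla HeLa cells were treated with Tox21 library compounds for 5 hr. CellTiter-Glo luminescence, read 30 min post-addition at room temperature, reported viability.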

[4] = qHTS assay to identify small molecule antagonists of the retinoid-related orphan receptor gamma (ROR-gamma) signaling pathway - cell viability counter screen (AID 1159520); also: nearly all actives have a fitted effect of over 50% in size; also: potency is read from the fitted curve at half-maximal effect
In short: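 Cytotoxicity was read from cellular ATP (CellTiter-Glo luminescence) after 16 hr at 37 C with 1 uM doxycycline induction. The inducer was added 2 hr after compound transfer to Tet-on ROR gamma CHO cells.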

[5] = molecular target: Nuclear receptor ROR-gamma (Homo sapiens) (UniProt P51449); experiment: qHTS assay to identify small molecule antagonists of the retinoid-related orphan receptor gamma (ROR-gamma) signaling pathway (AID 1159521; also: nearly all actives have a fitted effect of over 50% in size; also: potency is read from the fitted curve at half-maximal effect)
In short: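 Test compounds were applied to Tet-on RORγ CHO cells 2 h ahead of doxycycline hyclate (1 uM final). Luciferase reporter activity was quantified by luminescence after 16 h at 37 C and 5% CO2.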

[6] = qHTS assay to identify small molecule agonists of the AP-1 signaling pathway - cell viability counter screen (AID 1159525; calls by dose curve; also: nearly all actives have a fitted effect of over 55% in size; also: potency is read from the fitted curve at half-maximal effect)
In short: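 Intracellular ATP by Cell Titer Glo luminescence (30 min, RT) in the same ME-180 AP-1-bla wells after the 5 h compound exposure at 37 °C. Normalised to tetra n-octyl ammonium bromide and DMSO controls.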

[7] = molecular target: Retinoic acid receptor RXR-alpha (Homo sapiens) (UniProt P19793); experiment: qHTS assay to identify small molecule agonists of the RXR signaling pathway (AID 1159527; calls by dose curve; also: nearly all actives have a fitted effect of over 35% in size)
Sequence of Retinoic acid receptor RXR-alpha (Homo sapiens) (P19793 whole entry, looked up): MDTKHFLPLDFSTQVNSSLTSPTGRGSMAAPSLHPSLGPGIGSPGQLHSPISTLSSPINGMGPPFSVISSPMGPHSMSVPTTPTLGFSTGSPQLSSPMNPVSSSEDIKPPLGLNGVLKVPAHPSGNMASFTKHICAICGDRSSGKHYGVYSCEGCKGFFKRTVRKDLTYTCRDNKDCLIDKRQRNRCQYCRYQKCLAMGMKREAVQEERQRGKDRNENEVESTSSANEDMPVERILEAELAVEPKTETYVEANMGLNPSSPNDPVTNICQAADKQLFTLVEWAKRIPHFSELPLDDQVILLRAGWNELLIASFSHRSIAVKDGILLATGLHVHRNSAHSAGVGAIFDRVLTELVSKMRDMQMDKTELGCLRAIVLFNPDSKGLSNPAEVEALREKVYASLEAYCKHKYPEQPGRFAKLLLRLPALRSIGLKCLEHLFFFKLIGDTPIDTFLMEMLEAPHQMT
In short: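 Using 9-cis retinoic acid as the reference agonist, chemicals were tested in HEK 293T cells […] for 16 hr; substrate loading lasted 2 hr at room temperature.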

[8] = qHTS assay to identify small molecule antagonists of the retinoid acid receptor (RAR) signaling pathway - cell viability counter screen (AID 1159551); also: nearly all actives have a fitted effect of over 35% in size; also: potency is read from the fitted curve at half-maximal effect
In short: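 In this counter screen, the RARE-luciferase line C3RL4 was exposed for 6 h at 37 C and 5% CO2 to compounds with retinol at 1 uM final. Cellular ATP, read by luminescence, served as the viability measure.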

[9] = qHTS assay to identify small molecule agonists of the RXR signaling pathway - cell viability counter screen (AID 1159529); also: nearly all actives have a fitted effect of over 50% in size; also: potency is read from the fitted curve at half-maximal effect
In short: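 Compounds dissolved in DMSO were pinned onto HEK 293T cells carrying a beta-lactamase reporter under RXR-alpha control and incubated 16 hr. Cytotoxicity was then quantified by CellTiter-Glo luminescence.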

[10] = qHTS assay to identify small molecule antagonists of the retinoic acid receptor (RAR) signaling pathway (AID 1159552; also: nearly all actives have a fitted effect of over 50% in size; also: potency is read from the fitted curve at half-maximal effect)
In short: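 Test chemicals and DMSO controls were pin-transferred onto C3RL4 cells a day after seeding; retinol (1 uM final) followed at once. Luminescent reporter output was quantified after 6 hr of co-incubation and 30 min with detection reagent.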

[11] = qHTS assay to identify small molecule agonists of the retinoic acid receptor (RAR) signaling pathway (AID 1159553); also: potency is read from the fitted curve at half-maximal effect
In short: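 In this cell-based screen, 1,000 C3RL4 cells per well were cultured overnight, dosed with test chemicals in DMSO for 6 hr, and assessed for RARE luciferase luminescence.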

[12] = qHTS assay to identify small molecule antagonists of the estrogen related receptor (ERR) signaling pathway from Tox21 library - cell viability counter screen (AID 1224834); also: nearly all actives have a fitted effect of over 30% in size; also: potency is read from the fitted curve at half-maximal effect
In short: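 Counter screen run in ERR cells (2,000 cells/well): cells pre-incubated 6 h, then treated with compounds for 17.5 h at 37 C. Fluorescence was read 30 min after CellTiter-Fluor addition.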

[13] = qHTS assay to identify small molecule agonists of the AP-1 signaling pathway (AID 1159526; calls by dose curve)
[14] = qHTS assay to identify small molecule antagonists of the estrogen related receptor (ERR) signaling pathway - cell viability counter screen (AID 1224818); also: potency is read from the fitted curve at half-maximal effect
In short: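 Viability of ERR cells, CellTiter-Fluor fluorescence; 17.5 h compound exposure at 37 C, DMSO vehicle; 30 min reagent incubation at 37 C/5% CO2.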

[15] = qHTS assay to identify small molecule antagonists of the estrogen related receptor (ERR) signaling pathway (AID 1224819)
In short: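 Seed ERR cells 2,000/well; rest 6 h at 37 C/5% CO2; pin compounds in DMSO; incubate 18 h at 37 C; add One-Glo; wait 30 min at room temperature; measure luminescence.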

[16] = qHTS assay to identify small molecule agonists of the estrogen related receptor (ERR) signaling pathway (AID 1224820); also: potency is read from the fitted curve at half-maximal effect
In short: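 Luminescence readout (One-Glo, 30 min RT) from NTP-supplied ERR cell line exposed to compounds for 18 h at 37 C. Cells seeded 2,000 per well and pre-incubated 6 h before pin-tool compound transfer.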

[17] = system: estrogen-related receptor alpha (ERRalpha) with PGC-1alpha coactivator, human; experiment: qHTS assay to identify small molecule antagonists of the estrogen related receptor signaling pathway with the pleiotropic PPARgamma coactivator (PGC) (AID 1224821; calls by dose curve)
In short: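 PGC/ERR reporter cells; 6 h pre-incubation 37 C/5% CO2; pin-tool compound in DMSO, 18 h 37 C; One-Glo added, 30 min RT; luminescence read. qHTS antagonist mode.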

[18] = qHTS assay to identify small molecule agonists of the estrogen related receptor signaling pathway with the pleiotropic PPARgamma coactivator (PGC) (AID 1224823); also: potency is read from the fitted curve at half-maximal effect
In short: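 Luminescence readout (One-Glo, 30 min RT) from PGC/ERR cell line treated 18 h at 37 C with pin-tool-delivered DMSO compound solutions; cells plated 6 h before dosing. Quantitative HTS format.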

| SMILES | Potency [1] | Potency [2] | Potency [3] | Potency [4] | Potency [5] | Potency [6] | Potency [7] | Potency [8] | Potency [9] | Potency [10] | Potency [11] | Potency [12] | Potency [13] | Potency [14] | Potency [15] | Potency [16] | Potency [17] | Potency [18] |
| --- | --- | --- | --- | --- | --- | --- | --- | --- | --- | --- | --- | --- | --- | --- | --- | --- | --- | --- |
| ClC1=C(Cl)[C@]2(Cl)[C@H]3[C@H]([C@@H]4C=C[C@H]3C4)[C@@]1(Cl)C2(Cl)Cl | inactive | 54.9 µM (active) | 21.8 µM (active) and 49 µM (active) | 61 µM (active) | 54.4 µM (active) | 38.9 µM (active) | inactive | inactive |  |  |  |  |  |  |  |  |  |  |
| CC(=O)[O][Sn]([c]1ccccc1)([c]1ccccc1)[c]1ccccc1 | 0.219 µM (active) | 2.45 µM (active) | 13.8 µM (active) | 0.0969 µM (active) | 0.0243 µM (active) | 3.89 µM (active) |  | 7.7 µM (active) | 0.138 µM (active) |  |  |  |  |  |  |  |  |  |
| Cc1cccc(Cc2cnc[nH]2)c1C | inactive | inactive | inactive | inactive | inactive | inactive | inactive | inactive | inactive | inactive | inactive | inactive |  |  |  |  |  |  |
| CC(C)N(C(=O)CCl)c1ccccc1 | inactive | inactive | inactive | 27.3 µM (active) and 30.6 µM (active) |  | inactive |  |  |  | 27.3 µM (active) and 30.6 µM (active) |  | 21.7 µM (active) | inactive |  |  |  |  |  |
| CC(C)[C@@H](Nc1ccc(C(F)(F)F)cc1Cl)C(=O)OC(C#N)c1cccc(Oc2ccccc2)c1 (stereo partly drawn) | inactive | inactive | inactive | inactive | inactive | inactive |  | inactive | inactive | inactive | inactive |  |  |  |  |  |  |  |
| Nc1ccc(N=Nc2ccccc2)cc1 |  | inactive | inactive | inactive | inactive | inactive |  | inactive | inactive | inactive | 0.386 µM (active) | 24.3 µM (active) |  | 31.8 µM (active) | inactive | 10.1 µM (active) | inactive | 14.2 µM (active) |
| Clc1ccc(C(c2ccc(Cl)cc2)C(Cl)Cl)cc1 |  | 49.8 µM (active) | 22.2 µM (active) and 54.9 µM (active) |  | 55.4 µM (active) and 54.5 µM (active) | 24.9 µM (active) and 34.7 µM (active) |  | inactive |  |  |  |  |  |  |  |  |  |  |
| N#CC(C#N)=NNc1cccc(Cl)c1 | 8.71 µM (active) | inactive | inactive | 2.73 µM (active) | 0.486 µM (active) | inactive |  | inactive |  | 2.73 µM (active) |  | 9.69 µM (active) |  |  |  |  |  |  |
| CN1C(=O)[C@@H](NC(=O)c2cc3ccccc3[nH]2)N=C(c2ccccc2)c2ccccc21 | inactive | inactive | inactive | inactive | inactive | inactive | inactive | inactive |  | inactive | inactive |  |  |  |  |  |  |  |
| CC1(C)[C@H](/C=C2\CCSC2=O)[C@@H]1C(=O)OCc1coc(Cc2ccccc2)c1 |  | inactive | inactive | inactive | 27.3 µM (active) | inactive | inactive | inactive |  | inactive | inactive |  |  |  |  |  |  |  |
| N#Cc1c2ccccc2cc2ccccc12 |  | inactive | inactive | inactive | inactive | inactive |  |  |  | inactive | inactive | inactive |  |  |  |  |  |  |
| CC(C)C(Nc1ccc(C(F)(F)F)cc1Cl)C(=O)OC(C#N)c1cccc(Oc2ccccc2)c1 (stereo not drawn) |  | inactive | inactive | inactive | inactive | inactive | inactive | inactive | inactive | inactive |  |  |  |  |  |  |  |  |
| CCOP(=O)(OCC)Oc1nc(Cl)c(Cl)cc1Cl |  | inactive | inactive | inactive | 48.3 µM (active) | inactive |  | inactive |  | inactive | inactive | inactive |  |  |  |  |  |  |
| [F][Sn]([c]1ccccc1)([c]1ccccc1)[c]1ccccc1 | 0.692 µM (active) | 7.76 µM (active) | 5.49 µM (active) | 0.864 µM (active) | 0.273 µM (active) | 7.76 µM (active) |  | 17.2 µM (active) | 0.692 µM (active) | 0.243 µM (active) |  | 1.09 µM (active) |  |  |  |  |  |  |
| CCOP(=S)(OCC)Oc1cc(C)nc(N(CC)CC)n1 |  | inactive | inactive | inactive | inactive | inactive | inactive | inactive |  |  |  | inactive |  |  |  |  |  |  |
| O=C1C(Cl)=C(Cl)C(=O)C(Cl)=C1Cl | 17.4 µM (active) | 38.9 µM (active) | 54.8 µM (active) | 15.3 µM (active) | 12.1 µM (active) and 30.6 µM (active) | inactive |  | 60.9 µM (active) and inactive | 38.9 µM (active) | 54.3 µM (active) and 61.1 µM (active) |  | 34.2 µM (active) and 30.6 µM (active) |  |  |  |  |  |  |
